{"source": "PubChem BioAssay AID504891", "about": "(National Center for Advancing Translational Sciences (NCATS), 2011)", "note": "Hit rate of the full screen: of about 390,000 compounds, about 35 (0.009%) were called active. Inconclusive results (about 6%) are left out. Only a selection was taken, and actives are over-represented in it overall. Unmarked numbers belong to inactive results. Calls come from the whole dose curve; as a rule, active = well fitted inhibition curve with a large enough effect in the polarisation, with a control signal flat (not every such curve was filed as active); inconclusive = small, poorly fitted or top-dose-only effect, or effect the other way, or a change in a side signal; inactive = no such curve, though single readings can be large or run the other way; the % refers to the polarisation. Potency is the fitted concentration of half-maximal effect.", "data": [{"molecular_target": "Peptidyl-prolyl cis-trans isomerase NIMA-interacting 1 (Homo sapiens) (UniProt Q13526)", "sequence (Q13526 whole entry, looked up)": "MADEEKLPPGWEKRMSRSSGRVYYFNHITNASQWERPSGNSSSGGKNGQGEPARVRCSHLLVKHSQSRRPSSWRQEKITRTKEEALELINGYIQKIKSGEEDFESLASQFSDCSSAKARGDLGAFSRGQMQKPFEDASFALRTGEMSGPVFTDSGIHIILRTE", "test": "qHTS Assay to Find Inhibitors of Pin1", "details": "Pin1 FP peptide displacement, HiFluor488, 10 min; series mostly up to 115 µM; activity, negative = inhibition: at the top concentration", "source_text": "NIH Molecular Libraries Probe Production Network [MLPCN]\nNIH Chemical Genomics Center [NCGC]\nThe unique chemical properties of Pro allow for the adoption of two completely distinct amide bond conformations (cis and trans). Peptidyl-prolyl cis/trans isomerases (PPIases) are evolutionary conserved enzymes that catalyze cis/trans isomerization of peptidyl-prolyl peptide bonds. Distinct from all other PPIases such as cyclophilins and FK506-binding proteins (FKBPs), Pin1 binds a subset of phos.Ser/Thr-Pro-containing proteins using its protein-targeting WW domain and isomerizes only specific phos.Ser/Thr-Pro bonds, which cannot be effectively catalyzed by other known PPIases.\nPin1-catalyzed conformational regulation can control a spectrum of activities of many key regulators in diverse cellular processes such as cell growth, genotoxic and other stress responses, immune response, germ cell development, neuronal differentiation and survival. Pin1 has emerged as a novel molecular timer that modulates its multiple targets at various steps of a given cellular process to synergistically control the amplitude and duration of a cellular response or process. Importantly, Pin1 is tightly regulated by multiple levels and its deregulation has an important role in a growing number of pathological conditions, including cancer, Alzheimer's disease, aging, asthma and microbial infection, providing a potentially new therapeutic option.\nThe goal of this screen is to find small-molecule inhibitors of Pin1 using a fluorescence polarization competition assay. A HiFluor-488-labeled peptide binds to the active site of Pin1 and can be displaced by compounds. Compounds were screened as a concentration-titration series that ranged from 57 uM to 0.7 nM.\nNCGC Assay Protocol Summary:\nPin1 (0.6 uM) was dispensed into black, solid 1536-well plates at 2 uL/well in 10 mM HEPES (pH 7.5), 10 mM NaCl, 0.01% Tween20, 1 mM DTT, and 1% glycerol. Then, 23 nL of compounds or DMSO were delivered to each well using a pin tool. Two uL of Pin1-1b-HiFluor488 peptide (10 mM HEPES (pH 7.5), 10 mM NaCl, 0.01% Tween20, 1 mM DTT, and 1% glycerol, 0.02 uM Pin1-1b-HiFluor488) was then dispensed, and plates were incubated at room temperature for 10 min. The plates were measured on a ViewLux plate reader for fluorescence polarization signal using a 480/20 nM nm excitation filter and 540/25 nM nm S and P emission filters with a 20 second exposure. The %Activity was determined from the corrected fluorescence polarization values. Unlabeled Pin1-1c peptide was used as a control (3.5 mM two-fold serial; 20 uM final concentration) along with a 1x (0.3 uM) and 0x (no-enzyme) Pin1 enzyme control to normalize %Activity of identified inhibitors; 0x enzyme values corresponded to 100%Activity (full inhibition), while 1x Pin1 enzyme values were used to normalize 0%Activity (no inhibition).\nConcentration-response curves were fitted to the signals arising from the resulting fluorescence polarization. The concentration-effect curves were then classified based on curve quality (r2), response magnitude and degree of measured activity, and compounds were subsequently categorized based on their curve class.\nKeywords: Peptidyl prolyl isomerase, Pin1, fluorescence polarization, MLSMR, MLPCN, NIH Roadmap, qHTS, NCGC", "units": {"activity, negative = inhibition": "%"}, "values": [{"smiles": "COc1cc(C(=O)N2CCN(c3ccc(Nc4ccc(C)cc4)nn3)CC2)cc(OC)c1OC", "activity, negative = inhibition": 10.4}, {"smiles": "CC(=O)NC(c1cccs1)c1cc(Cl)c2cccnc2c1O", "note": "(stereo not drawn)", "activity, negative = inhibition": 0.471}, {"smiles": "Oc1ccc(/C=C/c2c(F)cccc2F)c2cccnc12", "activity, negative = inhibition": 0.14}, {"smiles": "CCCOc1ccc(NC(=O)CC2C(=O)N(c3ccccc3)C(=O)N2Cc2ccco2)cc1", "note": "(stereo not drawn)", "activity, negative = inhibition": 1.04}, {"smiles": "CCn1c(C)c(C)c2cc(C(=O)NCCc3cc(OC)ccc3OC)ccc21", "activity, negative = inhibition": 23.6}, {"smiles": "CC(=O)N1c2ccccc2CC1C(=O)N1CCN(c2ccc(F)cc2)CC1", "note": "(stereo not drawn)", "activity, negative = inhibition": -8.41}, {"smiles": "CN(C(=O)COC(=O)c1cc(-c2ccco2)nc2ccccc12)C1CCS(=O)(=O)C1", "note": "(stereo not drawn)", "Potency": "35.5 µM (active)"}, {"smiles": "Cc1cc2n(n1)C(c1cc(C(C)(C)C)c(O)cc1O)Nc1ccccc1-2", "note": "(stereo not drawn)", "activity, negative = inhibition": 5.72}, {"smiles": "COc1ccc(C2Nc3cccc(OC)c3C(=O)N2Cc2ccccc2)cc1COc1ccc(NC(C)=O)cc1", "note": "(stereo not drawn)", "activity, negative = inhibition": 34.9}, {"smiles": "Cc1c(Cl)cccc1NC(=O)CCS(=O)(=O)c1ccc2c(c1)oc(=O)n2C", "activity, negative = inhibition": 0.402}, {"smiles": "COc1ccc(OCc2ccc(-c3nc(C#N)c(N4CCN(c5ccccc5)CC4)o3)o2)cc1", "activity, negative = inhibition": -7.37}, {"smiles": "O=C(CNC(=O)c1ccc(Cl)c(C(F)(F)F)c1)OC(C(=O)Nc1cc(C(F)(F)F)ccc1Cl)c1ccccc1", "note": "(stereo not drawn)", "activity, negative = inhibition": -2.44}, {"smiles": "CCCc1nn2c(=O)cc(COC(=O)c3ccc(NC(=O)C(C)Oc4ccccc4)cc3)nc2s1", "note": "(stereo not drawn)", "activity, negative = inhibition": -8.84}, {"smiles": "N#Cc1ccc(OC2=NS(=O)(=O)c3ccccc32)cc1", "activity, negative = inhibition": -6.79}, {"smiles": "CCOc1ccccc1C(=O)Nc1ccc(S(=O)(=O)N2CCCCC2c2cccnc2)cc1", "note": "(stereo not drawn)", "activity, negative = inhibition": 21.9}, {"smiles": "O=C(COc1ccccc1)NCc1ccc2c(c1)CCN2C(=O)c1ccc(F)cc1", "activity, negative = inhibition": -3.72}, {"smiles": "COc1cccc(C(=O)NC2CCN(C#N)CC2)c1", "activity, negative = inhibition": -5.15}, {"smiles": "CCCS(=O)(=O)N1CCC(n2c(C(F)(F)F)nc3cccnc32)CC1", "activity, negative = inhibition": 1.49}, {"smiles": "CCOc1ccccc1NC(=O)Cn1c(=O)n(-c2cccc(C)c2)c(=O)c2c1c1cc(OC)ccc1n2C", "activity, negative = inhibition": -2.84}, {"smiles": "O=C(NCc1nnc(C(=O)Nc2ccc(C(F)(F)F)cc2Cl)o1)c1ccccc1", "activity, negative = inhibition": 4.91}, {"smiles": "O=C(NCc1ccccn1)[C@]1(C(F)(F)F)C[C@H](CCc2ccccc2)CCCO1", "activity, negative = inhibition": -0.539}, {"smiles": "CCOC(=O)N1CCc2c(sc3c2c(=O)n(Cc2ccccc2)c(=O)n3CC(=O)Nc2cccc(C)c2)C1", "activity, negative = inhibition": 16.1}, {"smiles": "COc1ccc(CNC(=O)COCc2cc(-c3cccs3)on2)cc1OC", "activity, negative = inhibition": -2.23}, {"smiles": "O=S1(=O)N=C(Oc2cccc(Br)c2)c2ccccc21", "activity, negative = inhibition": 6.87}, {"smiles": "COc1ccccc1Cc1nc2ccccc2nc1SCC(=O)N1CCCc2ccccc21", "activity, negative = inhibition": -0.247}, {"smiles": "N#CN1CCC(NC(=O)c2ccc(F)cc2)CC1", "activity, negative = inhibition": -0.423}, {"smiles": "OCCNc1ncnc2oc(-c3ccco3)c(-c3ccco3)c12", "activity, negative = inhibition": -1.56}, {"smiles": "O=[S+]([O-])(c1ccc2c(c1)OCCO2)N1CCN([S+](=O)([O-])c2c(Cl)cc(Cl)cc2Br)CC1", "activity, negative = inhibition": 13.4}, {"smiles": "CCc1ccc(CNC(=O)C2CCN(c3nn4cc(-c5ccc(F)cc5)nc4s3)CC2)cc1", "activity, negative = inhibition": 0.155}, {"smiles": "NC(=O)C1CCN(C(=O)c2cccc(NC(=O)c3nsc4ccccc34)c2)CC1", "activity, negative = inhibition": -12}, {"smiles": "Cn1c(=O)oc2cc(S(=O)(=O)CCC(=O)NCCc3ccc(Cl)cc3)ccc21", "activity, negative = inhibition": -2.53}, {"smiles": "C#CCOc1ccc(C2CC(=O)Nc3c2c(C)nn3-c2nc(C)cc(C)n2)cc1", "note": "(stereo not drawn)", "activity, negative = inhibition": -7.62}, {"smiles": "CC1CCC2(CC1)N=C(c1ccccc1)C(=O)N2CC(=O)Nc1ccc(F)c(Cl)c1", "note": "(stereo not drawn)", "activity, negative = inhibition": 1.13}, {"smiles": "COc1ccc(C(=O)N(Cc2ccccc2)Cc2ccc(OC)c(COc3ccc(NC(C)=O)cc3)c2)c(O)c1", "activity, negative = inhibition": 2.36}, {"smiles": "CCc1cc2c(cc3c(=O)n(CC(=O)N4CCN(c5cc(Cl)ccc5C)CC4)ncn32)s1", "activity, negative = inhibition": 3.35}, {"smiles": "O=C1NS(=O)(=O)c2ccccc21", "activity, negative = inhibition": -0.655}, {"smiles": "O=C1CC(c2ccccc2)CC2=C1C(c1ccco1)n1nc(C(F)(F)F)nc1N2", "note": "(stereo not drawn)", "activity, negative = inhibition": -3.33}, {"smiles": "Cc1ccc(S(=O)(=O)CCC(=O)OCC(=O)N(C)C2CCS(=O)(=O)C2)cc1", "note": "(stereo not drawn)", "activity, negative = inhibition": -16}, {"smiles": "O=[S+]([O-])(c1ccc(OC(F)(F)F)cc1)N1CCN([S+](=O)([O-])c2ccc3c(c2)OCCO3)CC1", "activity, negative = inhibition": 0.0725}, {"smiles": "CN1CCOc2cc(S(=O)(=O)N3CCN(S(=O)(=O)c4c(F)cccc4F)CC3)cnc21", "activity, negative = inhibition": -1.45}, {"smiles": "CC(=O)c1sc(N2C(=O)c3oc4ccccc4c(=O)c3C2c2ccc(C)cc2)nc1C", "note": "(stereo not drawn)", "activity, negative = inhibition": -2.64}, {"smiles": "COc1ccccc1CNC(=O)c1ccc(NC(=O)N2CC(C)Sc3ccccc32)cc1", "note": "(stereo not drawn)", "activity, negative = inhibition": 7.05}, {"smiles": "COc1ccc(N2CCN(S(=O)(=O)CCNC(=O)C(c3ccccc3)c3ccccc3)CC2)cc1", "activity, negative = inhibition": -3.85}, {"smiles": "CCC(=O)N1CCc2cc(CNS(=O)(=O)c3ccc(Br)s3)ccc21", "activity, negative = inhibition": -1.02}, {"smiles": "Cc1ccc(Cn2c(=O)n(-c3ccc(C)cc3)c(=O)c3c2c2cc(C)ccc2n3C)cc1", "activity, negative = inhibition": -5.52}, {"smiles": "C=C1CCN(C(CC(C)C)C(=O)N2CCOCC2)S(=O)(=O)c2ccccc21", "note": "(stereo not drawn)", "activity, negative = inhibition": 11.6}, {"smiles": "COCCNS(=O)(=O)c1cc(-c2nn3c(C)nnc3c3ccccc23)ccc1C", "activity, negative = inhibition": -2.33}, {"smiles": "CCc1ccccc1NC(=O)c1ccc2nc(CCc3ccccc3)oc2c1", "activity, negative = inhibition": 2.6}, {"smiles": "CCCN1CCC(=O)N(C(CSc2ccc(C)cc2)Cc2ccccc2)CC1", "note": "(stereo not drawn)", "activity, negative = inhibition": 1.02}, {"smiles": "Cc1cc(C)n2ncc(C(=O)N3CCCC3)c2n1", "activity, negative = inhibition": -11.3}, {"smiles": "COc1ccc(NC(=O)CCc2nnc3n(CC(C)C)c(=O)c4ccccc4n23)cc1OC", "activity, negative = inhibition": 0.559}, {"smiles": "O=c1c2ccccc2nc2sc(Nc3ccc4c(c3)OCO4)nn12", "activity, negative = inhibition": -1.55}, {"smiles": "COc1cc(OC)c2c(c1C(CCN1CCCCC1)c1ccc(N(C)C)cc1)OC(=O)CC2c1ccc(N(C)C)cc1", "note": "(stereo not drawn)", "activity, negative = inhibition": 4.39}]}]}
